High-throughput results deposited in PubChem BioAssay by several laboratories.
NLRP3 yeast inh – NALP3 inflammasome inhibitors in reconstituted yeast, primary screen, luminescence, uHTS; Yeast reconstituted NLRP3/ASC/caspase-1, beta-gal luminescence, 24 h; hit rate 0.39% among 330,000; AID 2825, 2010; inhibition, % at 10 µM;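 active = inhibition of 50% or more; inactive = inhibition below 50%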;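 note: plate controls were induced DMSO wells for no effect and uninduced yeast grown without galactose for full effect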
tim23-1 inh – growth inhibitors of tim23-1 mutant yeast, primary screen, luminescence, uHTS; S. cerevisiae tim23-1 growth, BacTiter-Glo luminescence, 24 h; hit rate 1.3% among 330,000; inhibition, % at 20 µM;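 active = growth inhibition of the mutant yeast at or above 50%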;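 note: temperature-sensitive mutant grown at 25 °C; plate controls were DMSO-treated mutant yeast for no effect and medium wells lacking yeast for full effect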
tim10-1 inh – growth inhibitors of tim10-1 mutant yeast, primary screen, luminescence, uHTS; AID 463190, 2010; S. cerevisiae tim10-1 ts strain growth, BacTiter-Glo, 24 h; inhibition, % at 20 µM; hit rate 2.2% among 330,000;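 active = inhibition of at least 40%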;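 note: mutant grown at 25 °C; 0% = DMSO wells with yeast and 100% = wells holding no yeast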
TIM10 inh – growth inhibitors of isogenic TIM10 control yeast, primary screen, counter-screen for tim10-1 yeast inhibitor project, luminescence, uHTS. S. cerevisiae TIM10 strain growth, BacTiter-Glo luminescence, 24 h. inhibition, % at 10 µM. hit rate 1.4% among 330,000. AID 463195, 2010;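 active = inhibition of 40% or more at the single tested concentration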;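 note: wild-type TIM10 isogenic control strain grown at permissive 25 °C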
SKKanGAS inh – S. pyogenes SKKanGAS growth inhibitors in kanamycin, primary screen, streptokinase expression inhibitor project, SKKanGAS strain, BacTiter-Glo luminescence. 6 h. inhibition, % at 7.5 µM. hit rate 1.3% among 300,000. AID 1662, 2009;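 active = mean replicate score, as percent of positive control median, at least 50; inconclusive = mean below 50 but one replicate at or above 50; inactive = mean and every replicate below 50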;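 note: strain carries kanamycin resistance gene driven by streptokinase promoter and grows in 40 µg/ml kanamycin; loss of luminescence reflects streptokinase promoter inhibition or plain growth inhibition; 0% = median of DMSO wells and 100% = positive control at its reference dose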
Starred values were filed as active, the others as inactive; u = inconclusive; x = no result given. Rows were chosen to be rich in hits. Some 4.6% of all compounds tested hit in one or more screens of this group.

SMILES	NLRP3 yeast inh	tim23-1 inh	tim10-1 inh	TIM10 inh	SKKanGAS inh
CCCOC(=O)c1ccc(Oc2cn[nH]c2-c2ccc(OCC)cc2O)cc1	3	35	28	22	78*
CC1C(=O)C(C)C(c2ccc(Cl)cc2)NC1c1ccc(Cl)cc1 (configuration not stated)	31	37	32	0	35
O=C(c1cccnc1)c1ncc(C(F)(F)F)cc1Cl	-4	0	-2	7	-5
COc1ccc(CNC(=O)C(C)OC(=O)c2cccs2)cc1 (configuration not stated)	14	10	-6	6	-1
CC(=O)c1ccc(N2CCC(c3cc(-c4ccc(Cl)cc4)n[nH]3)CC2)c([N+](=O)[O-])c1	5	19	33	38	88*
Cc1cccc(Nc2nc(-c3ccc(F)c(C)c3)cs2)n1	20	49	-6	24	72*
CSCC[C@H](N)C(=O)N1CCC(C(=O)N[C@H](C(=O)NCc2ccccc2F)C(C)C)CC1	4	-1	0	-4	0
O=C(CCc1ccccc1)NC(c1cccs1)c1cc(Cl)c2cccnc2c1O (configuration not stated)	x	x	x	x	67*
CC1Cc2ccccc2N1C(=O)C1CC(=O)N(c2ccccc2)C1 (configuration not stated)	23	17	3	-1	7
Cc1cc(/C=C2\SC(=O)N(C)C2=O)c(C)n1-c1ccc(O)cc1	13	44	14	19	88*
Cc1cc(C)nc(NNS(=O)(=O)c2c(F)cc(F)cc2Br)n1	8	6	-8	0	x
CC(C)(C)c1cc(C(=O)NNc2cc(C(F)(F)F)ccc2Cl)n(Cc2ccccc2)n1	9	14	20	15	99*
CC[C@@H](C)[C@H](CNC)NC[C@@H](Cc1cccc2ccccc12)NCCc1cccc(C(F)(F)F)c1	34	-95	29	-2	99*
Cc1cccc(C)c1NC(=O)NC1(C(=O)N2CCCCC2)CCCCC1	9	-8	-6	-2	-5
Cc1ccc(O)c(C(=O)CC(=O)c2ccc(C(C)(C)C)cc2)c1	20	29	14	-4	95*
CCOC(=O)CSC1=C(C#N)C(c2ccc(Cl)cc2)CC(=O)N1 (configuration not stated)	16	41	20	4	3
COc1cccc(-c2nn(-c3ccccc3)cc2C(=O)Nc2nccs2)c1	19	25	31	30	62*
Cc1ccc(C(=O)Nc2ccc(S(=O)(=O)N3CCCC3)cc2)o1	1	30	7	10	3
COc1ccccc1C#Cc1ccc2c(=O)c3ccccc3n(C)c2c1	11	2	25	-8	6
CCc1ccc(NC(=O)c2ccc(NC(=O)C3CCCO3)cc2)cc1 (configuration not stated)	3	18	3	2	-2
COc1cc(OC)cc(-n2nnnc2SCC(=O)N2CCCc3ccccc32)c1	21	36	8	11	0
CCC1(C)Cc2c(sc3nc(SC)[nH]c(=S)c23)CO1 (configuration not stated)	8	34	38	37	85*
CCc1ccc(-c2nc(CS(=O)CC(=O)NCCCN3CCOCC3)c(C)o2)cc1 (configuration not stated)	16	7	-24	-4	10
CCn1c(NC(=O)c2cccc(Cn3cc(Cl)cn3)c2)nc2ccccc21	22	21	31	27	85*
Fc1ccc(-[n+]2nc(Nc3ccccc3)sc2-c2c3ccccc3cc3ccccc23)cc1	19	29	37	21	57*
SMILES	NLRP3 yeast inh	tim23-1 inh	tim10-1 inh	TIM10 inh	SKKanGAS inh
CC(C)OC(=O)c1c(NS(=O)(=O)c2ccccc2)sc2c1CCCC2	5	10	36	23	97*
C=CCSc1n[nH]c(-c2cccs2)n1	25	19	24	-3	0
Cc1cccc(NC(=O)c2nc[nH]c2C(=O)N[C@@H](Cc2ccccc2)C(=O)OCc2ccccc2)c1	8	7	-7	6	64*
O=C(COc1ccc(Cl)cc1Cl)N(C1CCCCC1)C1CCS(=O)(=O)C1 (configuration not stated)	12	15	-10	0	x
CNc1ccc(/C=C2\COc3ccccc3C2=O)cc1[N+](=O)[O-]	35	9	10	1	-4
CN(/N=C/c1ccc(Cl)cc1Cl)c1ncc(Cl)cc1C(F)(F)F	14	-24	-13	-22	76*
